Laboratory results as given in the supplement of paper PMC9262897, “Low-cost anti-mycobacterial drug discovery using engineered E. coli” (Nature Communications, 2022).
Where a name gives a salt, the structure may show the parent alone. ± gives the standard deviation of the averaged measurements.

tested on: E. coli TESEC Mtb Alr; assay: growth (OD600 after 10 h); higher = more growth (less inhibition); settings: arabinose 10000000 nM; compound 0.1 mM; raw OD600 reference: median of DMSO wells 0.146, cell-free background 0.041
Procedure: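 TESEC Mtb Alr E. coli, or the Alr+ wild-type control, in 384-well plates with Prestwick library compounds at 0.1 mM and 1% DMSO, across arabinose induction levels of 1E3 to 1E7 nM. Growth is read as OD600 after 10 h at 37 °C in triplicate biological replicates.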

Question: For CC(C)c1ccc2oc3nc(N)c(C(=O)O)cc3c(=O)c2c1 [Amlexanox], which growth is on record?
Answer: 0.166 ± 0.011

Question: For CCC1=C(C)CN(C(=O)NCCc2ccc(S(=O)(=O)NC(=O)N[C@H]3CC[C@H](C)CC3)cc2)C1=O [Glimepiride], which growth is on record?
Answer: 0.155 ± 0.0053

Question: CCOc1ccc2ccccc2c1C(=O)N[C@@H]1C(=O)N2[C@@H]1SC(C)(C)[C@@H]2C(=O)O [Nafcillin sodium salt monohydrate] was tested. Which growth did it give?
Answer: 0.138 ± 0.0027

Question: S=c1[nH]cnc2nc[nH]c12 [Mercaptopurine] was tested. Which growth did it give?
Answer: 0.0747 ± 0.0012

Question: For O=C(O)c1cccnc1 [Niacin], which growth is on record?
Answer: 0.152 ± 0.0078

Question: Which growth does the source give for CC(=O)OCC(=O)[C@@]1(O)CC[C@H]2[C@@H]3CCC4=CC(=O)C=C[C@]4(C)[C@@]3(F)[C@@H](O)C[C@@]21C [Isoflupredone acetate] here?
Answer: 0.13 ± 0.0065

Question: With CCc1oc2ccccc2c1C(=O)c1cc(Br)c(O)c(Br)c1 [Benzbromarone] as the molecule, how does the growth read?
Answer: 0.047 ± 0.0017

Question: How did the growth turn out when NS(=O)(=O)c1cc(Cl)c(Cl)c(S(N)(=O)=O)c1 [Dichlorphenamide] was run?
Answer: 0.131 ± 0.0026

Question: With O=C(O)[C@H]1/C(=C/CO)O[C@@H]2CC(=O)N21 [Clavulanate potassium salt] as the molecule, how does the growth read?
Answer: 0.0991 ± 0.0015

Question: How did the growth turn out when COc1ccccc1OCCNCC(O)COc1cccc2[nH]c3ccccc3c12 (stereo not drawn) [Carvedilol] was run?
Answer: 0.0456 ± 0.0015

Question: For CC(=O)N[C@@H](CS)C(=O)O [Acetylcysteine], which growth is on record?
Answer: 0.142 ± 0.0051

Question: For CO[C@@]1(NC(=O)C2SC(=C(C(N)=O)C(=O)O)S2)C(=O)N2C(C(=O)O)=C(CSc3nnnn3C)CS[C@@H]21 (stereo partly drawn) [Cefotetan], which growth is on record?
Answer: 0.03917 ± 5.8e-05

Question: With CC(=O)O[C@H]1C(=O)[C@@]2(C)[C@H]([C@H](OC(=O)c3ccccc3)[C@]3(O)C[C@H](OC(=O)[C@H](O)[C@@H](NC(=O)c4ccccc4)c4ccccc4)C(C)=C1C3(C)C)[C@]1(OC(C)=O)CO[C@@H]1C[C@@H]2O [Paclitaxel] as the molecule, how does the growth read?
Answer: 0.179 ± 0.018
